The text below walks through data of PubChem BioAssay (NCI).

SMILES strings stand for the structures. The panel holds about 83,000 compounds, 20% with a hit somewhere; the sample as a whole holds those more often.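 The test compound was applied at a single concentration to cells in 96-well plates for 48 hours, and percent growth was recorded.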 Values without a mark were called inactive. Activity calls are given as the source filed them. How the source made its calls: active means growth percent below 10; inactive means the rest.

Some test systems named below: HCT-15 colon; HT29 colon; SNB-75 CNS; SNB-19 CNS; U251 CNS; PC-3 prostate; SK-MEL-5 melanoma; UACC-62 melanoma; LOX IMVI melanoma; SK-MEL-28 melanoma; SK-MEL-2 melanoma; EKVX NSCLC; SN12C renal; UO-31 renal; TK-10 renal; ACHN renal; CAKI-1 renal; A498 renal; CCRF-CEM leukemia; MOLT-4 leukemia.
Assay in all cases: NCI-60 one-dose screen, 48 h (100 = growth as untreated, 0 = no growth, -100 = all killed)
What all share (conditions): 10 µM unless noted

With `c1ccc(-c2nnc(Nc3ccc4c(c3)OCCO4)o2)c(NCc2ccncc2)c1`, the growth with HCT-15 colon is 6.86% (active); with HT29 colon, 0.34% (active); in the assay with SNB-75 CNS, 22.6%; in the assay with SNB-19 CNS it was 28.4%; with U251 CNS, 20.5%; in the assay on PC-3 prostate, 29.7%. The growth in the assay on SK-MEL-5 melanoma was -50% (active); with UACC-62 melanoma, 20.7%; in the assay with LOX IMVI melanoma it was 23.6%; in the assay with SK-MEL-28 melanoma it was 63.3%; with SK-MEL-2 melanoma it was 4.04% (active); in the assay on EKVX NSCLC, 35.4%. The growth in the assay with SN12C renal was 27.5%; with UO-31 renal it was 30.2%; in the assay with TK-10 renal, 50.9%; in the assay with ACHN renal, 23.4%; in the assay with CAKI-1 renal it was 21.1%; in the assay with A498 renal it was 10%. The growth is 20.4% in the assay with CCRF-CEM leukemia and 21.1% in the assay on MOLT-4 leukemia.

With `COc1ccc(-c2c[nH]c(C(=O)O)c2-c2cc(OC)c3c(c2OC)OCO3)cc1`, the growth with HCT-15 colon was 103%; in the assay with HT29 colon it was 110%; in the assay on SNB-75 CNS, 91.6%; with SNB-19 CNS, 101%; in the assay on U251 CNS it was 104%; in the assay on PC-3 prostate, 103%. Further, the growth with SK-MEL-5 melanoma is 102%; with UACC-62 melanoma, 95.4%; with LOX IMVI melanoma, 95.4%; in the assay with SK-MEL-28 melanoma, 104%; in the assay with SK-MEL-2 melanoma, 109%; with EKVX NSCLC, 105%. For the same compound, the growth in the assay on SN12C renal was 99.9%; in the assay with UO-31 renal it was 90.3%; in the assay with TK-10 renal, 116%; in the assay on ACHN renal it was 100%; in the assay on CAKI-1 renal, 86.4%; in the assay with A498 renal, 95%.

Take `COc1ccc(C(=O)/C=C/c2c(OC)cc(OC)cc2OC)c(OC)c1`: the growth in the assay with HCT-15 colon was 5.27% (active); in the assay on HT29 colon it was 1.7% (active); with SNB-75 CNS it was 8.7% (active); in the assay on SNB-19 CNS, 33.6%; with U251 CNS, 15.5%; with PC-3 prostate, 6.39% (active). In addition, the growth in the assay on SK-MEL-5 melanoma is -5.47% (active); with UACC-62 melanoma, 11.9%; with LOX IMVI melanoma it was 27.3%; in the assay on SK-MEL-28 melanoma it was 56.8%; in the assay on SK-MEL-2 melanoma, -9.11% (active); in the assay on EKVX NSCLC, 59.1%. In addition, the growth in the assay with SN12C renal is 28.8%; in the assay on UO-31 renal it was 31.8%; with TK-10 renal, 44.3%; in the assay on ACHN renal, 26.9%; in the assay with CAKI-1 renal it was -1.02% (active); in the assay on A498 renal, 13.8%. Further, the figures for the growth in the assay with CCRF-CEM leukemia and in the assay on MOLT-4 leukemia were 9.01% (active) and 33.6%, respectively.

Turning to `CCN(CC)S(=O)(=O)c1cccc([N+](=O)[O-])c1`, the growth in the assay with HCT-15 colon was 107%; with HT29 colon, 88.4%; in the assay with SNB-75 CNS, 79.9%; in the assay with SNB-19 CNS it was 103%; with U251 CNS it was 88.9%; in the assay on PC-3 prostate, 75.4%. Further, the growth in the assay on SK-MEL-5 melanoma was 97.9%; in the assay on UACC-62 melanoma, 102%; with LOX IMVI melanoma it was 97.6%; in the assay on SK-MEL-28 melanoma, 108%; in the assay on SK-MEL-2 melanoma it was 93%; in the assay on EKVX NSCLC, 98.7%. For the same compound, the growth in the assay with SN12C renal was 100%; in the assay with UO-31 renal, 82.6%; in the assay on TK-10 renal, 90%; in the assay on ACHN renal, 109%; with CAKI-1 renal it was 91.3%; in the assay on A498 renal it was 73.2%. Also, the growth in the assay on CCRF-CEM leukemia is 102%.

For the compound `COc1ccc(C(=O)c2cc3c(N)c(C(=O)Nc4cccc(OC)c4)sc3nc2C)cc1`, the growth was 16% with HCT-15 colon; 1.18% (active) in the assay on HT29 colon; -10.6% (active) in the assay on SNB-75 CNS; 40.2% in the assay on SNB-19 CNS; 15.1% in the assay on U251 CNS; 28.7% with PC-3 prostate. Besides, the growth in the assay with SK-MEL-5 melanoma was 15.3%; with UACC-62 melanoma, 44.5%; in the assay on LOX IMVI melanoma it was 36.6%; in the assay on SK-MEL-28 melanoma, 56.7%; with SK-MEL-2 melanoma, 27.9%; in the assay on EKVX NSCLC, 35.3%. The growth is 28.1% in the assay on SN12C renal; 49.3% in the assay on UO-31 renal; 57.1% with TK-10 renal; 41.2% in the assay on ACHN renal; 45.8% with CAKI-1 renal; -1.41% (active) with A498 renal. For the same compound, the growth was 7.12% (active) with CCRF-CEM leukemia and 15.8% in the assay with MOLT-4 leukemia.

`Cn1c2c(Cl)c(Cl)ccc2c2cc(N)[nH]c(=O)c21`: the growth in the assay with HCT-15 colon was 97.1%; in the assay with HT29 colon, 92.8%; with SNB-75 CNS it was 77.7%; in the assay with SNB-19 CNS it was 98.4%; with U251 CNS, 93.8%; in the assay on PC-3 prostate, 64.6%. Moreover, the growth in the assay on SK-MEL-5 melanoma is 81.7%; in the assay on UACC-62 melanoma, 87.2%; in the assay with LOX IMVI melanoma, 76.1%; with SK-MEL-28 melanoma, 103%; in the assay with SK-MEL-2 melanoma it was 116%; with EKVX NSCLC it was 59.9%. Besides, the growth in the assay on SN12C renal was 92%; with UO-31 renal it was 54.4%; with TK-10 renal, 120%; with ACHN renal, 82.6%; with CAKI-1 renal it was -23.4% (active); in the assay with A498 renal it was 56.5%. Besides, the growth in the assay with CCRF-CEM leukemia was 81.3%.

Regarding `COc1cc(/C=N/NC(=O)c2ccccc2Nc2cccc(C(F)(F)F)c2)ccc1O`, the growth in the assay with HCT-15 colon is 86.1%; in the assay with HT29 colon it was 113%; with SNB-75 CNS, 107%; with SNB-19 CNS it was 84.2%; in the assay on U251 CNS, 87.8%; in the assay on PC-3 prostate, 80.9%. Besides, the growth in the assay with SK-MEL-5 melanoma is 58.8%; in the assay on UACC-62 melanoma, 78.7%; in the assay on LOX IMVI melanoma, 76.3%; in the assay with SK-MEL-28 melanoma, 104%; in the assay with SK-MEL-2 melanoma, 136%; in the assay with EKVX NSCLC it was 79.5%. Further, the growth was 96.5% with SN12C renal; 74.8% in the assay on UO-31 renal; 126% in the assay with TK-10 renal; 103% with ACHN renal; 116% in the assay with CAKI-1 renal; 76.9% with A498 renal. For the same compound, the figures for the growth in the assay with CCRF-CEM leukemia and with MOLT-4 leukemia were -41.6% (active) and -76.2% (active), respectively.

Take `COc1ccc(-c2nc(N/N=C/c3ccco3)nc(N3CCOCC3)c2C#N)cc1`: the growth was 88.3% with HCT-15 colon; 91% in the assay on HT29 colon; 15.6% in the assay on SNB-75 CNS; 88.9% in the assay on SNB-19 CNS; 91.8% in the assay with U251 CNS; 59.5% with PC-3 prostate. Besides, the growth is 80.4% in the assay with SK-MEL-5 melanoma; 75.6% in the assay with UACC-62 melanoma; 88.3% in the assay on LOX IMVI melanoma; 80.8% in the assay with SK-MEL-28 melanoma; 91.4% in the assay on SK-MEL-2 melanoma; 82.3% with EKVX NSCLC. Further, the growth in the assay on SN12C renal is 80.2%; with UO-31 renal, 28.7%; in the assay on TK-10 renal, 89.8%; in the assay with ACHN renal it was 78.3%; with CAKI-1 renal, 59%; in the assay with A498 renal it was 6.67% (active). Moreover, the values for the growth in the assay with CCRF-CEM leukemia and with MOLT-4 leukemia were 74.2% and 62.2%, respectively.
